For 13 compounds, inhibition results are on record in ChEMBL document CHEMBL3433997, “St. Jude Leishmania screening dataset” (2016).

Holding throughout (format): functional
Test [1] has as its target Solute carrier family 2, facilitated glucose transporter member 1 (Homo sapiens) (UniProt P11166). Nature of the test: ST_JUDE_LEISH: Cytotoxicity at 2uM final concentration against transgenic Leishmania Mexicana promastigotes LmGLUT1 that are glucose transport deficient and complemented with the human glucose transporter GLUT1. Activity is measured by DNA content using SYBR green in vitro.

Test [2] has as its target Hexose transporter 1 (Plasmodium falciparum) (UniProt O97467). Nature of the test: ST_JUDE_LEISH: Cytotoxicity at 2uM final concentration against transgenic Leishmania Mexicana promastigotes LmPfHT that are glucose transport deficient and complemented with the Plasmodium falciparum hexose transporter. Activity is measured by DNA content using SYBR green in vitro.
For test [3], the target named is Glucose transporter (Leishmania mexicana) (UniProt O61059). Nature of the test: ST_JUDE_LEISH: Cytotoxicity at 2uM final concentration against transgenic Leishmania Mexicana promastigotes LmGT2 that are glucose transport deficient and complemented with the L. Mexicana glucose transporter 2. Activity is measured by DNA content using SYBR green in vitro.

Chain of Solute carrier family 2, facilitated glucose transporter member 1 (Homo sapiens) (P11166 whole entry): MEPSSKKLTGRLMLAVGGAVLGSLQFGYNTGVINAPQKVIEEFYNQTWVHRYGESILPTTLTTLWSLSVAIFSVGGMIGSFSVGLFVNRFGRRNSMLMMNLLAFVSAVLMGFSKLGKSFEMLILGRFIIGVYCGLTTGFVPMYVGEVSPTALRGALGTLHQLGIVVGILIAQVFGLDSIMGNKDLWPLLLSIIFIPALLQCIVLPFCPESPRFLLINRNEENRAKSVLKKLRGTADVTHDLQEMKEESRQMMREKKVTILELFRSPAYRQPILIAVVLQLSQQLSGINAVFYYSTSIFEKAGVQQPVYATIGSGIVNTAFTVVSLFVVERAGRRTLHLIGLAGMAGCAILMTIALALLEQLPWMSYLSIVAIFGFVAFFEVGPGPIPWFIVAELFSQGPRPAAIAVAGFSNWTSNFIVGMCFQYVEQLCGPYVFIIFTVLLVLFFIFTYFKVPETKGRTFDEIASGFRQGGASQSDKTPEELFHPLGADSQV

`CC1CN(Cc2ccc(-c3cccc(-c4nc5cc(F)ccc5[nH]4)c3)cc2)CC(C)O1` (centres undefined): the inhibition in test [1] turned out to be 1.55%; in test [2], 7.65%; in test [3], 2.46%.

On to `O=C(Nc1ccc2c(c1)CCN(C1CCC1)CC2)c1ccc(-n2ccnc2)cn1`, for which the inhibition was found to be 1.81% in test [1], 2.97% in test [2] and 2.28% in test [3].

In the case of `Cc1nc(N/C=C/c2ccc(O)cc2)cc(N2CCCC2)n1`, the inhibition was determined as 8.44% in test [1], 6.81% in test [2] and 7.13% in test [3].

For the compound `O=C(NC1CCCCN(Cc2ccccc2O)C1)c1cc(F)cc(F)c1` (centres undefined), the values for the inhibition in test [1], in test [2] and in test [3] were 4.28%, 5.08% and 3.51%, respectively.

On to `N#Cc1ccc2c(c1)CN(C1CCC(NC(=O)c3cc(-c4ccc(Cl)cc4)cs3)CC1)CCC2` (centres undefined), for which the figures for the inhibition in test [1], in test [2] and in test [3] were 3.29%, 0.21% and 1.7%, respectively.

On to `C=C[C@H]1CN(CCCCCCC)CC[C@H]1CCNc1ccnc2ccc(OC)cc12`, for which the results for the inhibition in test [1], in test [2] and in test [3] were -2.18%, 3.68% and -1.48%, respectively.

`O=C(Nc1ccc(Cl)cn1)c1sc2ccccc2c1O`: the inhibition stood at 3.18% in test [1], 3.43% in test [2] and 0.99% in test [3].

For `O=C(Nc1cc(Cl)cc(Cl)c1)c1cc(Cl)c(=O)n(Cc2ccc(Cl)cc2)c1`, the inhibition was 3% in test [1], 5.94% in test [2] and -0.15% in test [3].

As for `Cc1ccoc1C(=O)Nc1ccc(-c2cccc(-c3nc4cccc(C)c4[nH]3)c2)cc1`, the inhibition turned out to be 2.21% in test [1], 2.54% in test [2] and 1.34% in test [3].

For the compound `NC(=O)c1ccccc1Nc1nc(Nc2cccc(N3CCN(CCO)CC3)c2)ncc1Cl`, the inhibition in test [1] came to 64%; in test [2], 67.3%; in test [3], 57.8%.

In the case of `CCC(C)CN1CCN(c2ccc(NC(=O)c3cccs3)cc2)C(C)C1` (centres undefined), the inhibition is 8.34% in test [1], 9.28% in test [2] and 5.37% in test [3].

For the compound `Cc1noc(C)c1-c1ccc2c(Nc3ccccc3C(C)(C)C)c(C(=O)NCc3ccc(C(F)(F)F)cc3)cnc2c1`, the inhibition is 3.44% in test [1], 5.41% in test [2] and 3.69% in test [3].

Take `COc1cc2c(cc1C(F)(F)F)N(C(=O)Nc1cc(F)cc(-c3cccnn3)c1)CC2`: the inhibition in test [1] was -2.16%; in test [2], -2.17%; in test [3] it was 2.7%.
